# From PubChem
# Cdc25B block: inhibitors of human Cdc25B phosphatase. inhibition, %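 (compounds tested at 10 µM final in the well)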. actives 0.1% (n = 65,000). P30305. recombinant Cdc25B, OMFP fluorescence Ex485/Em525. AID 368; in the data active = inhibition above about 50%
# Target sequence (P30305 whole entry, looked up): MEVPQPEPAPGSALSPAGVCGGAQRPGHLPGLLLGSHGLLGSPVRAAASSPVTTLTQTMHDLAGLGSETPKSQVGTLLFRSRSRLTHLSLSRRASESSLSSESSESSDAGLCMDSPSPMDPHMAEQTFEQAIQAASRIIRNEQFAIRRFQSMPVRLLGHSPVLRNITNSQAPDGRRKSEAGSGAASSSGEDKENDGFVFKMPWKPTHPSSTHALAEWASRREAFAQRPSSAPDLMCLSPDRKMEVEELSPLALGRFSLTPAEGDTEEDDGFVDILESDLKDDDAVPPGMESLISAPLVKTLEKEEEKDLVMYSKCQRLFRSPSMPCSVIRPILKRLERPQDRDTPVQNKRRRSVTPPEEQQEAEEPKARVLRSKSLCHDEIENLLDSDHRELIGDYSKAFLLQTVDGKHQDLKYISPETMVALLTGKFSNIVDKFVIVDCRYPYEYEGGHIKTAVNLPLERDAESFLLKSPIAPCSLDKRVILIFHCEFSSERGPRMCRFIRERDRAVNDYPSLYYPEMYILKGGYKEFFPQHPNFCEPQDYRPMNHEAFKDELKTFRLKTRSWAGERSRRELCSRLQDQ
# HePTP inh: human HePTP phosphatase inhibition; AID 521; P35236; inhibition, % at 20 µM; recombinant HePTP phosphatase activity, OD absorbance; actives 0.64% (n = 110,000); in the data active = inhibition above about 50%; inconclusive = no clear call, values can overlap the other calls;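 also: plate controls were vehicle for no effect and reference inhibitor for full effect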
# MKP-1 inh: inhibitors of human MKP-1 phosphatase. recombinant MKP-1, OMFP hydrolysis fluorescence. AID 374. inhibition, %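 (compounds tested at a single concentration somewhere between 10 and 100 µM)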. P28562. actives 0.15% (n = 65,000);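 active = inhibition above about 50%, limit read from the data; inconclusive = inhibition over screen mean plus 3 SD, below that limit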;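 also: 0% = DMSO max control wells and 100% = wells with enzyme stopped by NaOH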
# Redox H2O2: generates H2O2 by redox cycling in DTT; shares compounds with MKP-1 inh; Redox cycling H2O2 generation, phenol red/HRP; EC50, µM; 60 tested, under 10 active; call rule not given here
# Active calls of the source: *; ? = inconclusive; . = not tested or not shown. The list is not random: actives were taken first. Their share in the collection is about 0.7%.
SMILES,Cdc25B block,HePTP inh,MKP-1 inh,Redox H2O2
CC(=O)Nc1ccc(NC(=O)c2c(Cl)cccc2Cl)cc1,.,-4.0,.,.
CCOc1ccc(N(CC(=O)NCCSc2ccccc2)S(C)(=O)=O)cc1,.,8.1,.,.
COc1cccc2c1NC(c1cccc3ccccc13)C1CC=CC21 (configuration not stated),.,8.5,.,.
O=C(NCCNS(=O)(=O)c1ccccc1)c1c(O)c2ccccc2oc1=O,.,2.1,.,.
COC(=O)c1ccc(-c2ccc(/C=C3\C(=O)NN(c4ccccc4)C3=O)o2)cc1,.,4.1,.,.
CC(=O)[C@@H]1[C@@H]2C(=O)N(c3ccc(F)c(Cl)c3)C(=O)[C@@H]2C2c3ccccc3C=CN21 (some centres not stated),13.7,-9.5,20.3,>50
COc1cc(/C=N/n2nnnc2N)cc(I)c1O,.,5.3,.,.
Cc1ccc(/C=C2\SC(N3CCC(C)CC3)=NC2=O)o1,.,2.8,.,.
CCCSc1nnc(NC(=O)c2sc3nc(-c4cccs4)ccc3c2N)s1,20.5,7.4,52.7*,>50
Cc1cc2ccccc2c(=O)[nH]1,-8.8,-3.2,-22.2,.
CCCCCC#CCC#CCC#CCC#CCCCC(=O)O,20.2,?,29.4,>50
COc1ccc(CC(=O)O/N=C(\N)c2ccc([N+](=O)[O-])cc2)cc1OC,.,-0.6,.,.
COc1ccc(NC(=O)c2ccc(C)c([N+](=O)[O-])c2)cc1,.,12.0,.,.
Cc1cccc(NC(=O)c2cc(NC(=O)C3CCCCC3C(=O)O)ccc2N2CCCCC2)c1 (configuration not stated),10.4,0.3,65.2*,>50
Cc1cc(NC(=O)c2ccc(S(=O)(=O)N3CCOCC3)cc2)nc2c1c(=O)oc1ccccc12,-2.5,-5.0,36.3,.
Cc1ccccc1NC1CC(C)N(C(=O)c2ccccc2)c2c(C)cccc21 (configuration not stated),.,103.0*,.,.
O=C(COc1ccc(Cl)cc1)Nc1ccccc1[N+](=O)[O-],.,2.9,.,.
O=S(=O)(N/N=C/c1ccccc1O)c1ccc(Oc2ccc(S(=O)(=O)N/N=C/c3ccccc3O)cc2)cc1,.,-12.8,.,.
COc1ccc(-n2c(NC(=O)c3ccco3)c(C#N)c3nc4ccccc4nc32)cc1,6.1,10.5,24.0,>50
O=C(/C=C(\O)c1ccc2c(c1)OCO2)C(F)(F)F,.,9.2,.,.
O=C(Cn1cnc2ccccc21)Nc1cc(C(F)(F)F)ccc1N1CCOCC1,-6.6,9.8,29.5,.
O=C(Nc1cccnc1)c1cccc(Cl)c1Cl,.,-17.8,.,.
CCOC(=O)c1ccc(N2NC(=O)/C(=C/c3ccc(-c4ccc(Cl)c(C(=O)O)c4)o3)C2=O)cc1,.,50.6*,.,.
O=C(c1cccs1)c1no[n+]([O-])c1C(=O)c1cccs1,11.0,.,91.2*,>50
CN(c1ccc(C(=O)NCCSCc2cccc(Cl)c2)cc1)S(=O)(=O)c1ccccc1,.,1.2,.,.
O=c1c2c3c(sc2n2c(=S)[nH]nc2n1-c1ccccc1)CCCC3,.,7.9,.,.
CCCCCNC(=O)c1ccc2c(=O)[nH]c3c(C(=O)NCC4CCCO4)sc(=S)n3c2c1 (configuration not stated),-4.0,4.3,55.1*,>50
N#C/C(=C/c1ccc(O)cc1)C(=O)Nc1cccc(Br)c1,.,2.1,.,.
COc1ccccc1N/N=C(/C#N)C(=N)N1CCOCC1,.,8.0,.,.
FC(F)(F)c1ccc(N2CCOCC2)c(Nc2nc3ccccc3n3cnnc23)c1,-10.2,1.7,61.2*,>50
